Rows were chosen to be rich in hits. Some 7.4% of all compounds tested hit in one or more screens of this group.
ELG1 genotox – induces genotoxicity in HEK293T cells with luciferase-tagged ELG1; HEK293T ELG1-luciferase reporter, luminescence, 16 h; 1.3% of 330,000 active; Potency, µM (highest dose often 46 µM), for inactives: at the top dose activity change, positive = activation, actives largely listed as activators; also: % of control where 0% means no effect; nearly all actives have a fitted effect of over 60% in size
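ELG1-luciferase HEK293T cells, 2,000/well; compound pinned in; 16 hr, 37 °C, 5% CO2; ONE-Glo, 30 min RT; luminescence on CCD imager.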
FLuc counter – inhibits or activates purified firefly luciferase, miR-21 counter-screen. P08659. purified FLuc, Km substrates, luminescence inhibition. Potency, µM (top dose mostly 57.5 µM), for the others: at the top dose activity change, negative = inhibition, usual class: inhibitors. 6.9% of 360,000 active. AID 588342;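 also: plate controls were vehicle for no effect and reference inhibitor for full effect; nearly all actives have a fitted effect of over 55% in size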
Target sequence (P08659 whole entry, looked up): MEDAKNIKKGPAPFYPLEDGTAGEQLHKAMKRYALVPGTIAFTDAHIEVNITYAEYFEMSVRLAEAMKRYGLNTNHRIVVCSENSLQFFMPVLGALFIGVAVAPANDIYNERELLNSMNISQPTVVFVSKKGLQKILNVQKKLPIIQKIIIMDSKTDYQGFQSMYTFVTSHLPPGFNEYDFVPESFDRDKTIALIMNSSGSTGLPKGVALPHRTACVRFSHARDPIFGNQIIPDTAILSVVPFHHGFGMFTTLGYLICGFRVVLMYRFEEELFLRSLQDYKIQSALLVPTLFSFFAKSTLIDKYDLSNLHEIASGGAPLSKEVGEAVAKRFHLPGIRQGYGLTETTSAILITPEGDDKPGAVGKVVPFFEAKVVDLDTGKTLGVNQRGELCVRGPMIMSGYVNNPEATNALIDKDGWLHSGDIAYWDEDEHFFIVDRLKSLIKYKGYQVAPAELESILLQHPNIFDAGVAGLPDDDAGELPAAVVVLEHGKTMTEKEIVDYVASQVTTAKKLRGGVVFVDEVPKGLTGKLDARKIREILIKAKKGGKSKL
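Purified P. pyralis luciferase, 10 nM final, with Km-level 10 uM D-luciferin and 10 uM ATP in 50 mM Tris acetate pH 7.5, 10 mM Mg acetate, 0.01% Tween-20, 0.05% BSA; 6-point qHTS titration about 60 µM downward; luminescence read.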
SMN2 splice enh – SMN2 splice variant enhancement; HEK293 SMN2-luciferase splicing reporter, luminescence, 30-36 h; Potency, µM (series often up to 46.1 µM), inactives show at the highest dose activity change, positive = activation, hits mostly activators; 2.8% of 210,000 active; AID 1458; also: % of control where 0% means no effect; nearly all actives have a fitted effect of over 55% in size
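qHTS luciferase splicing reporter: luminescence rises when SMN2 exon 7 is included in transfected HEK293 cells. Compound exposure lasted 30-36 h at 37C, with 4.5 mM final sodium butyrate as control, followed by a ONE-Glo read.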
Luc counter – Kinase-Glo luciferase inhibition (counter-screen); Q27757; AID 1379; Kinase-Glo luciferase, ATP luminescence, 8 min; Potency, µM (doses to about 38.3 µM), for inactives: at the highest dose activity change, negative = inhibition, usual class: inhibitors; 0.28% of 200,000 active; also: % is scaled to controls: 0 for no effect and ±100 for the full control effect; nearly all actives have a fitted effect of over 60% in size
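Compound is pinned into ATP-containing buffer (10 uM ATP, imidazole pH 7.2, 7 mM MgCl2). Kinase-Glo luciferase reagent is then added. Light output is recorded following an 8-min room-temperature incubation.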
Rab9 prom act – activators of Rab9 promoter | Huh7 Rab9 promoter-luciferase reporter, luminescence, 24 h | Potency, µM (titrated, usually from 9.22 µM), without a hit: at the top dose activation, negative = inhibition, most hits filed as activators | 2.8% of 320,000 active | AID 485297; also: % of control where 0% means no effect; nearly all actives have a fitted effect of over 60% in size
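Huh7 reporter line, Rab9 promoter upstream of luciferase. Compound exposure 24 h at 37 °C in reduced-serum medium with 10% FBS. Read-out: luminescence.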
NPC1 prom act – activators of NPC1 promoter | Huh7 NPC1 promoter luciferase reporter, 24 h | Potency, µM (doses to about 9.22 µM), inactives show top-dose activation, most hits filed as activators | 2.4% of 320,000 active | AID 485313; also: % of control where 0% means no effect; nearly all actives have a fitted effect of over 60% in size
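Quantitative HTS used a cell-based reporter: Huh7 cells stably bearing the NPC1 promoter upstream of luciferase were treated with compounds for 24 h, and promoter activation was read as luminescence.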
Numbers without * were called inactive; ? = inconclusive; / = no result given; [ ] = another dose, or the depositor's remark. Calls follow the shape of the dose curve; as a rule, active = well fitted curve in the direction sought with a large enough effect; inconclusive = small, poorly fitted or top-dose-only effect, or another doubt; inactive = no such curve, though single readings can be large; an effect the other way counts as inactive or inconclusive. Potency is read from the fitted curve at half-maximal effect.

SMILES | ELG1 genotox | FLuc counter | SMN2 splice enh | Luc counter | Rab9 prom act | NPC1 prom act
COc1ccc(CC2S/C(=N/N=C/c3ccc(O)cc3)NC2=O)cc1 (stereo not given) | ? | 0.43µM* | 22% | 1% | ? | 28%
COC(=O)c1ccc(C(=O)N=c2sccn2C)cc1 | ? | 15µM* | / | / | 2.8µM* | 2.8µM*
O=C(Nc1ccccc1)c1cnc2ccccc2n1 | ? | 12µM* | ? | -8% | 7% | 19%
Cc1ccc(-c2nc3cc(N)ccc3o2)c(C)c1 | 2.6µM* | 0.67µM* | ? | -10% | 0.56µM* | ?
CC(C1CCCC(=O)C1)[N+](=O)[O-] (stereo not given) | / | / | 12% | -2% | / | /
COC(=O)c1nn(-c2ccccc2)nc1-c1nn(-c2ccccc2)nc1C(=O)OC | ? | 2.4µM* | 4% | 4% | 6% | 9%
COc1ccc(-c2csc(N(C)C(=O)c3ccco3)n2)cc1 | ? | 11µM* | / | / | 4µM* | ?
COCCn1c(C)cc(C(=O)COC(=O)c2n[nH]c3ccccc23)c1C | 0.23µM* | 0.43µM* | -32% | ? | 0.22µM* | 0.4µM*
O=C(/C=C/c1ccccc1[N+](=O)[O-])Oc1ccccc1 | 0% | 6.7µM* | / | / | -1% | -6%
c1coc(C2Nc3ccccc3-c3nc4ccccc4n32)c1 (stereo not given) | ? | 21µM* | 18µM* | -8% | ? | ?
COc1ccc(-c2cc3c(=O)n(CC(=O)NCCCN4CCN(Cc5ccccc5)CC4)ncn3n2)cc1 | ? | 1.5µM* | / | / | ? | ?
O=C(CCc1nnc2n(Cc3ccccc3Cl)c(=O)c3ccccc3n12)Nc1ccccc1 | / | 1% | 9% | / | / | /
Nc1nc(Nc2ccccc2F)sc1C(=O)c1ccc(Cl)cc1 | / | 15µM* | 14µM* | / | / | /
COc1ccc(-c2cc(C(=O)N3CCCC3)c3ccccc3n2)cc1 | 5%[9.26 µM] | 4.3µM* | / | / | ? | 29%
Cc1ccc(C2=N/C(=C\N(C)C)C(=O)O2)cc1 | 15µM* | 15µM* | 16% | -1% | ? | ?
Cc1cc(C2=NNC(=NC3CC3)SC2)c(C)n1-c1ccccc1 | -10% | 0.076µM* | -101% | ? | -40% | -32%
COc1cc(CN(C(=O)c2ccc(Cl)cc2)C2CCS(=O)(=O)C2)cc(OC)c1OC (stereo not given) | / | 1% | -8% | / | / | /
CCOc1ccc(-c2cc(C(=O)N3CCN(C)CC3)c3ccccc3n2)cc1 | ? | 0.6µM* | 11µM* | ? | 2.5µM* | 2.8µM*
C/C(=N\NC(=O)c1ccc(F)cc1)c1ccccn1 | 5.2µM* | 8.5µM* | / | / | -32% | ?
CCOC(=O)/C=C/CCCC=O | / | / | 10% | 1% | / | /
CCc1c(C)sc2c1CCN(C(=O)Nc1cc(Cl)c(OC)cc1OC)C2c1ccccc1 (stereo not given) | / | -2% | / | / | / | /
CCc1cccc(NC(=O)CSc2nncn3c2cc2sccc23)c1 | / | -6% | / | / | / | /
Cc1ccc(C)c(N2CCN(c3cnn(-c4nc5ccccc5s4)c(=O)c3Cl)CC2)c1 | 18µM* | 6.7µM* | ? | -11% | 1.6µM* | 2.2µM*
CC(C)C[C@@H](CC(=O)N[C@@H](CCCN)CC(=O)N[C@@H]1CCNC[C@H]1C(=O)N[C@H](CC(=O)N[C@@H](CCC(=O)O)CC(=O)O)CC(C)C)NC(=O)[C@@H]1CNCC[C@H]1N | / | / | 6% | 0% | / | /
CN(C)c1ccc(C2CC(c3ccccc3)=Nc3nc(-c4ccccc4)cn32)cc1 (stereo not given) | 5% | 13µM* | 28% | -3% | 2% | -1%
SMILES | ELG1 genotox | FLuc counter | SMN2 splice enh | Luc counter | Rab9 prom act | NPC1 prom act
COc1ccc(-c2cc3c(=O)n(CC(=O)NCc4ccc(Cl)cc4)ncn3n2)cc1 | ? | 6% | / | / | 29% | 11%
COc1cccc(-n2c(N)c(-c3nc4ccccc4[nH]3)sc2=S)c1 | -11% | ? | -17% | 9% | 0% | 10%
COc1cccc(-c2nn(-c3ccccc3)cc2/C=C(/NC(=O)c2ccccc2)C(=O)O)c1 | 1% | 27µM* | / | / | -1% | -1%
O=C1CCCc2[nH]c(=O)c(-c3nc(-c4cccc([N+](=O)[O-])c4)cs3)cc21 | / | -1% | -20% | / | / | /
C=CCn1c(C)cc(C(=O)CSc2ccc(NC(C)=O)cc2)c1C | ? | 17µM* | -51% | -2% | 0.32µM* | 0.5µM*
O=C(Nc1cc2c(cc1C(=O)c1cccc(Br)c1)OCCO2)c1ccccc1F | / | 1% | 0% | / | / | /
CCOc1ccc(-c2cc(NC(=O)c3ccccc3)c(C(=O)OC)s2)cc1 | / | 2% | 13% | / | / | /
CCN(CC)CCCC(C)n1c(-c2ccccc2)nc2c(NC3CCCCC3)nc(C)nc21 (stereo not given) | / | / | -3% | -1% | / | /
Cc1ccc(C)c(OCCn2c(-c3ccc(Cl)cc3)nc3ccccc3c2=O)c1C | / | 4% | -7% | / | / | /
Cc1nc2ccccc2nc1Nc1cccc(Cl)c1 | 0% | -18% | / | / | 8% | 0%
Cc1cccc(-c2cnn(-c3cccc([N+](=O)[O-])c3)c2N)c1 | 8% | ? | ? | -6% | 28% | 18%
Cc1cc(C(=O)CSc2nc(N)cc(=O)[nH]2)c(C)n1CC1CCCO1 (stereo not given) | -3% | / | / | / | / | /
CC(=O)N(C(C)=O)S(=O)(=O)c1ccc(N=NN2CCCCC2)cc1 | 1% | -1% | 1% | -2% | 1% | -1%
CCc1nc2oc3ccccc3c(=O)c2cc1C(=O)OC | ? | 13µM* | / | / | 3.5µM* | 3.2µM*
Cc1ccc(-c2nc3ncccc3o2)cc1NC(=O)c1cc2ccccc2o1 | 0% | -8% | 2% | -1% | -5% | -1%
CCOC(=O)Cn1c(=O)n(C2CCCCC2)c2nc(-c3ccc(CC)cc3)nc(C(N)=O)c21 | / | -3% | / | / | / | /
CCN(C(=O)c1cc2c(=O)oc3ccccc3c2s1)c1ccccc1F | / | -17% | / | / | / | /
COc1ccc(-n2ncc3c(N4CCN(c5cccc(C)c5)C(C)C4)ncnc32)cc1 (stereo not given) | / | -2% | / | / | / | /
CC(C)(C)C(=O)COC(=O)c1cc2ccccc2cc1O | ? | 6.7µM* | ? | -5% | 1% | -1%
Cc1cnc(NC(=O)CC2CCCC2)s1 | ? | ? | 18µM* | -1% | ? | ?
O=C(NC(=S)NNC(=O)c1ccccc1O)c1ccccc1 | 7% | 24µM* | / | / | 10% | -2%
N#Cc1ccsc1NC(=O)CN(Cc1ccccc1)Cc1ccccc1 | 0% | -16% | -25% | 4% | -4% | -4%
Cc1cc(OCc2ccc(C(=O)n3cccn3)o2)ccc1Cl | ? | ? | 11µM* | -1% | ? | ?
COCC(=O)N1c2nc(-c3ccco3)nn2C2(CCCCC2)[C@@H]2CCCC[C@@H]21 | / | -6% | / | / | / | /
CC(C)c1nn2c(=O)cc(COC(=O)c3ccccc3Cl)nc2s1 | / | 17µM* | / | / | / | /
Cc1cc(=O)[nH]c(S/C=C/c2ccccc2)n1 | 21µM* | 5.4µM* | 11µM* | ? | ? | 3.5µM*
Cc1ccnc(-n2c(C)cc(/C=N/NC(=O)COc3cccc4cccnc34)c2C)c1 | -2% | 13µM* | / | / | -3% | 1%
O=C(Nc1nccs1)c1ccc2c(c1)OCO2 | ? | 6µM* | / | / | 1.6µM* | 2.2µM*
